Assay outcomes: PubChem, several laboratories
Most compounds without a hit are left out; they make up all but 2% or so of the library.
E-sel TNF inh: TNF alpha driven E-selectin expression inhibition; HUVEC TNFa-induced E-selectin immunofluorescence, high content; inhibition, % at 2 µM; actives 0.71% (n = 120,000);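 active = inhibition above the batch mean plus 3 SD, and confirmed as a hit on visual image review, cut at about 43% in these data; inconclusive = passes the inhibition cutoff but fails visual image review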
cytoskel mod: alters cytoskeleton assembly in HUVEC cells. AID 836. HUVEC TNFa F-actin phalloidin imaging, high content. inhibition, % at 2 µM. actives 0.18% (n = 91,000);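 active = inhibition above the batch mean plus 3 SD and confirmed as a hit by visual image inspection, cut at about 30% in these data, passing the limit was not always enough; inconclusive = above the inhibition threshold but rejected on visual inspection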
PLAP act: activates human placental alkaline phosphatase; P05187; purified PLAP enzyme, luminescent substrate read-out; hits give high values; activation fold at 20 µM; actives 1.2% (n = 96,000); in the data active = activation fold above about 2
Target sequence (P05187 whole entry, looked up): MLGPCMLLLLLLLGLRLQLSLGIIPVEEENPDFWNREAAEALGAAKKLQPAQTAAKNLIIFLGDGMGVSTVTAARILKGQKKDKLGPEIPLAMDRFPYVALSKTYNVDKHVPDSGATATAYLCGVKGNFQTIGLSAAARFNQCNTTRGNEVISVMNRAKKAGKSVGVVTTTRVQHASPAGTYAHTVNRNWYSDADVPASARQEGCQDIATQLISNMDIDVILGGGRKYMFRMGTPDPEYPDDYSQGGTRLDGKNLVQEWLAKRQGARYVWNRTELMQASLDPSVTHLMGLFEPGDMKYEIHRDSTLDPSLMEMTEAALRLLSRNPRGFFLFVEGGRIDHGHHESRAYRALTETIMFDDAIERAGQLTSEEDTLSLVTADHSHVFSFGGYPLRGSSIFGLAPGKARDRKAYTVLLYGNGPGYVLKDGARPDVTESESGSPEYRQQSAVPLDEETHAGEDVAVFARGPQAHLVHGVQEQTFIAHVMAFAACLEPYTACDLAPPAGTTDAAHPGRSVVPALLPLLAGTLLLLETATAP
HUVEC tox TNFa: toxic to HUVEC cells under TNF alpha stimulation; HUVEC TNFalpha-stimulated, Hoechst cell count, imaging; cell count reduction, % at 2 µM; actives 0.17% (n = 93,000); AID 848;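 active = cell count reduction exceeding the screen mean by over 5 SD, scaled to untreated wells per plate, cut at about 78% in these data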;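 note: cells counted after 24 h of TNF alpha exposure following the 1 h pretreatment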
VCAM1 TNFa inh: reduces TNF alpha induced VCAM1 expression in HUVEC; HUVEC TNFa-induced VCAM-1 immunofluorescence, high-content imaging; inhibition, % at 2 µM; actives 0.48% (n = 95,000);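 active = inhibition above the batch mean plus 3 SD, with images confirmed as a hit by eye, cut at about 37% in these data; inconclusive = inhibition above that limit but hit not confirmed in images; inactive = inhibition not above that limit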
Of the large screens only hits and unclear results are named; the others gave an inactive call.

CCOc1ccc(C=O)cc1CN1CCCCC1	HUVEC tox TNFa 83.6, VCAM1 TNFa inh 94.8
Cc1nc(NC(=O)CSc2nnnn2Cc2ccccc2)sc1C	none
CCOC(=O)Cc1csc(NC(=O)COc2ccc(N(C)S(=O)(=O)c3ccc(C)cc3)cc2)n1	VCAM1 TNFa inh 91.1
CC(C)(C)c1nn(-c2ccccc2)c2[nH]c(=O)c(CNc3ccc4c(c3)OCCO4)cc12	none
CC(C)N1C(=O)CCC1C(=O)NCCc1ccc(Cl)cc1 (centres undefined)	none (no result: cytoskel mod, PLAP act, HUVEC tox TNFa, VCAM1 TNFa inh)
COc1cc(C2C(C#N)=C(N)Oc3c2oc(CO)cc3=O)cc(OC)c1OC (centres undefined)	E-sel TNF inh 100.0
O=c1[nH]c(CSc2nc(-c3ccc(F)cc3)cs2)nc2ccccc12	none (no result: cytoskel mod, PLAP act, HUVEC tox TNFa, VCAM1 TNFa inh)
CC1C/C(=C/c2ccncc2)C(=O)/C(=C/c2ccncc2)C1 (centres undefined)	E-sel TNF inh 99.9 (no result: cytoskel mod, PLAP act, HUVEC tox TNFa, VCAM1 TNFa inh)
Cc1ccc(Nc2nc(-c3c(C)nc4ncccn34)cs2)cc1	none
CCn1c(SCC(=O)Nc2ccccc2)nnc1C1CCCCC1	E-sel TNF inh 60.2 (no result: PLAP act)
S=c1[nH]nc(-c2cccnc2)n1C1CCCCC1	none (no result: cytoskel mod, PLAP act, HUVEC tox TNFa, VCAM1 TNFa inh)
Cc1ccc(OCC(=O)NN=C2c3ccccc3-c3ccccc32)cc1	none
CCOC(=O)c1cccc(NC(=O)CSc2nnc(C3CCCCC3)n2C)c1	none
COc1ccc(NC(=O)CSc2cc(C(=O)c3nccn3C)c3ccccc3n2)cc1	none (no result: cytoskel mod, PLAP act, HUVEC tox TNFa, VCAM1 TNFa inh)
COc1ccc(Cl)cc1-c1n[nH]c(=S)n1C1CCCCC1	PLAP act 2.4 (no result: cytoskel mod)
COC(=O)c1nc2n(n1)C(c1cc(OC)ccc1OC)C(C(=O)OC1CCCCC1)=C(C)N2 (centres undefined)	none (no result: E-sel TNF inh)
CCOc1cc(/C=C2/C(=O)N(c3ccccc3)N=C2C)ccc1OC(=O)c1ccco1	VCAM1 TNFa inh 44.2
Cc1cccc(CS(=O)(=O)c2nnc([C@H](Cc3ccccc3)NC(=O)OC(C)(C)C)o2)c1	VCAM1 TNFa inh 58.0
CCc1ccc(OCC(=O)N/N=C2\CC(=O)c3ccccc32)cc1	PLAP act 2.4
CCCOc1ccc([N+](=O)[O-])cc1C1NC(=S)NC(c2ccccc2)=C1C(=O)OCC (centres undefined)	E-sel TNF inh 70.4
CS(=O)(=O)Nc1nc2n(n1)C(c1ccccc1)C=C(c1ccc(Br)cc1)N2 (centres undefined)	none
CC(C)(C)OC(=O)NNC(=O)NC12CC3CC(CC(C3)C1)C2	E-sel TNF inh 66.2 (no result: cytoskel mod, PLAP act, HUVEC tox TNFa, VCAM1 TNFa inh)
Cc1cc(C)cc(NS(=O)(=O)c2ccc3oc(=O)ccc3c2)c1	none
Cc1nn(-c2ccc(Cl)cc2)c2[nH]c(=O)c(CNCc3ccc4c(c3)OCO4)cc12	none
Clc1cccc2c1CCN(Cc1nc(-c3cnccn3)no1)C2	none (no result: cytoskel mod, PLAP act, HUVEC tox TNFa, VCAM1 TNFa inh)
CCC(=O)Nc1nc2n(n1)C(c1ccc(OC)cc1)C=C(c1ccccc1)N2 (centres undefined)	none
Cc1ccc(C(O)c2nc3ccccc3n2C(C)C)cc1 (centres undefined)	PLAP act 2.6
Nc1ncnc2nc(SCc3ccccc3)[nH]c12	PLAP act 2
O=C(/C=C/c1ccccc1)NC(=S)Nc1ccccc1C(=O)NC1CCCCC1	none (no result: cytoskel mod)
CN(C(=O)CSc1nnc(-c2ccncc2)n1Cc1ccccc1)C1CCS(=O)(=O)C1 (centres undefined)	none (no result: cytoskel mod, PLAP act, HUVEC tox TNFa, VCAM1 TNFa inh)
O=C(/C=C/c1ccc(F)cc1)NC(=S)Nc1ccccc1C(=O)NC1CCCCC1	E-sel TNF inh 53.5 (no result: cytoskel mod)
CC(C)C(C)NC(=O)COC(=O)c1cc(S(=O)(=O)N(C)C)ccc1N1CCCC1 (centres undefined)	none (no result: cytoskel mod, PLAP act, HUVEC tox TNFa, VCAM1 TNFa inh)
COc1ccc(OC)c(C2CC(=O)c3c([nH]c(C(=O)OC(C)C)c3C)C2)c1 (centres undefined)	VCAM1 TNFa inh 41.2
CCCOc1ccccc1C1C(C(=O)OC)=CN(C(C)C)C=C1C(=O)OC	PLAP act 2
O=C1CCC(=O)N1c1nc2n(n1)C(c1ccccc1)C=C(c1ccc(Br)cc1)N2 (centres undefined)	PLAP act 2
Cc1ccc(CNCc2cc3c(C(C)(C)C)nn(-c4ccccc4)c3[nH]c2=O)cc1	PLAP act 2.1
COc1ccc(C2C=C(c3ccc(Cl)cc3)Nc3nc(NC(C)=O)nn32)cc1 (centres undefined)	none (no result: E-sel TNF inh)
CSCC[C@H](NC(=O)OC(C)(C)C)C(=O)N/N=C/c1c(C)[nH]c(=O)[nH]c1=O	PLAP act 2.2
Cn1cnnc1SCC(=O)Nc1ccc2nc(SCc3ccccc3F)sc2c1	PLAP act 2
Cc1cc(Cl)ccc1OCc1n[nH]c(=S)n1C1CCCCC1	none
Oc1ccc(Nc2nc(-c3ccc4ccccc4c3)cs2)cc1	VCAM1 TNFa inh 74.8
COc1ccc(C2=CSC3=C(C(=O)c4cccc(S(=O)(=O)N(C)C)c4)CCN23)cc1	PLAP act 2.9 (no result: cytoskel mod)
CCOc1cc(/C=C2\C(=O)N(c3ccc(C(N)=O)cc3)N=C2C)ccc1OC(=O)c1cccs1	none
CCOC(=O)CN1C(=O)C(Sc2n[nH]c(-c3ccccc3)n2)CCc2ccccc21 (centres undefined)	PLAP act 2
S=C(NCc1cccs1)Nc1cccc(Cl)c1Cl	E-sel TNF inh 80.5 (no result: cytoskel mod, PLAP act, HUVEC tox TNFa, VCAM1 TNFa inh)
COCCOC(=O)c1[nH]c2c(c1C)C(=O)CC(c1cc(OC)ccc1OC)C2 (centres undefined)	none (no result: cytoskel mod, HUVEC tox TNFa, VCAM1 TNFa inh)
CC(=O)Nc1nc2n(n1)C(c1ccc(F)cc1)C=C(c1ccccc1)N2 (centres undefined)	cytoskel mod 38.3
O=C(NCCCN1CCCC1=O)c1ccc(Cl)c(Cl)c1	none (no result: cytoskel mod, PLAP act, HUVEC tox TNFa, VCAM1 TNFa inh)
O=C(CCn1cccc1)NCc1ccc2c(c1)OCO2	none (no result: E-sel TNF inh)
Cn1c(=S)[nH]c2ccccc21	none (no result: cytoskel mod)
O=C(Nc1nc2n(n1)C(c1ccccc1)C=C(c1ccccc1)N2)c1ccco1 (centres undefined)	PLAP act 2.9 (no result: E-sel TNF inh)
CCOC(=O)N1CCN(C(=O)C2CCN(S(=O)(=O)c3cc(OC)ccc3OC)CC2)CC1	E-sel TNF inh 71.9 (no result: cytoskel mod, PLAP act, HUVEC tox TNFa, VCAM1 TNFa inh)
CCOC(=O)Cc1csc(NC(=O)COc2ccc3ccccc3c2)n1	none
CC(C)n1c(N2CCN(CC(=O)Nc3ccc4c(c3)OCCO4)CC2)nc2ccccc21	none (no result: E-sel TNF inh)
CC(C)CN1C(=S)SC(C)(C)C1n1oc(=O)n(-c2ccc(Cl)cc2)c1=O (centres undefined)	none (no result: cytoskel mod)
COc1cccc(OCCn2cc(C(=O)c3ccco3)c3ccccc32)c1	none
CCOC(=O)C1CCN(C(=O)c2cccnc2Cl)CC1	none
CCNc1nc2nonc2nc1NCC	none
COc1cccc(NC(=O)Cn2c(-c3cncs3)nc3ccccc32)c1	PLAP act 2
COc1ccc(-c2nnc(SCC(=O)N3CCCc4ccccc43)o2)cc1OC	cytoskel mod 33.9 (no result: PLAP act)
Cn1c(SCc2ccc(Br)cc2)nnc1-c1ccncc1	E-sel TNF inh 72.7
O=c1nc(N2CCCCC2)nc(Nc2ccccc2)[nH]1	PLAP act 2.3
Cc1c(Cl)cccc1N(CC(=O)NC1CCCCC1)S(C)(=O)=O	none (no result: cytoskel mod, HUVEC tox TNFa, VCAM1 TNFa inh)
O=C(CCS(=O)(=O)c1cccc2nsnc12)NC1CCCCC1	none (no result: E-sel TNF inh)
